As a reminder, the remaining activity is the signal under treatment as a percentage of the control signal. One may read the viability as a read-out of living cells in per cent, often relative to untreated cells.

Values joined by “and” are separate entries in the source; they are usually repeats but may differ in a detail not shown here. Equal values may be shown once. Active and inactive are the calls of the source.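 The calls were made as follows, unless noted: active = compounds whose cell count with miR-34 switched on is under 0.7 times the count with it off; inactive = the rest.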

In test [1] the test system is Aerobactin synthetase IucA (Klebsiella pneumoniae). The test is described as follows: inhibition of K. pneumoniae IucA enzyme – biochemical, Tocris library, absorbance (AID 1345561; call rule not given here;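 also: 100% = enzyme without compound and 0% = no enzyme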). The conditions noted are these: purified IucA enzyme assay, absorbance (OD) read-out; stronger effect = lower value;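 tested at 8 µM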.
Test [2] is described as follows: viability loss with induced miR-34 in A549 – imaging, A549 dox-inducible miR-34, nuclei and caspase counts, primary screen (AID 1347080). The settings on record: A549 miR-34 inducible, Hoechst nuclei count, 48 h.
The nature of test [3]: MELAS cybrid and Rieske KO viability enhancers – cell-based, MELAS cybrids, Rieske KO mouse fibroblasts, CellTiter-Glo, primary screen (AID 1508586;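 active = mean z-score across replicates of 1.96 or higher in either the MELAS or the Rieske mutant cell line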;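 also: z relative to plate mean and SD of compound and empty wells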). The settings on record: low glucose. (Cellular ATP, detected with luciferase, serves as a proxy for viable cell number.)
Test [4] is described as follows: galactose survival enhancers in mitochondrial complex I cybrids – cell-based, galactose medium, ATP luminescence, primary screen (AID 1645843;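 active = z-score of at least 1.8 in each of two replicates, scored against plate mean and spread of sample wells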;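 also: positive z means more ATP and so rescue of galactose-driven cybrid death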). The conditions noted are these: complex I mutant cybrid cells, 72 h, stronger effect = higher value.
The nature of test [5]: blockers of cellular phospholipid synthesis – cell-based, LOPAC library, screen 4, primary screen (AID 1347384; call rule not given here). The conditions noted are these: animal cells, phospholipid biosynthesis inhibition screen; at 10 µM.
A short description of test [6]: P. berghei load reduction in hepatocytes – cell-based, HepG2, luciferase luminescence, HepG2 viability, primary screen (AID 624349; in the data active = parasite load remaining mostly below about 12%, no sharp cut-off; inactive = mostly above about 10%;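 also: 100% = mean of DMSO negative control wells on the same plate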). The conditions noted are these: P. berghei liver stage in HepG2, luciferase luminescence, concentration not given here; parasite load remaining: stronger effect = lower value; viability: measured here: HepG2 viability without parasites.
The nature of test [7]: compounds altering circadian rhythm period length – cell-based, LOPAC library, luminescence reporter (AID 2774; call rule not given here;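 also: values are relative to mean of DMSO wells on each plate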). The conditions noted are these: circadian reporter cells, at 7 µM, actives lie on both sides.
A short description of test [8]: compounds altering HSF1 focus formation in cells – imaging, Selleck Cancer Library (AID 1347162; in the data active = plate-normalised HSF1 focus index below about 0.46). The conditions noted are these: human cells, HSF1 nuclear foci imaging, at 10 µM; SSMD: measured here: HSF1 foci SSMD mean; cell count: measured here: cell number; plate-normalised HSF1 focus index: stronger effect = lower value.
[9] abbreviates: stronger effect = lower value, cell number ratio, induced over uninduced.
Setting [10] is: measured here: relative caspase fold change +Dox/-Dox.
Setting [11] is: measured here: total cells with miR-34 induction, stronger effect = lower value.
Setting [12] is: measured here: total cells without miR-34 induction.
Where [13] appears, read: MELAS cybrid survival, CellTiter-Glo 48 h, stronger effect = higher value.
[14] abbreviates: Rieske KO mouse fibroblast survival, CellTiter-Glo 72 h.

As to `Cc1ccc(Sc2cncc3sc(C(N)=O)cc23)cc1`, in test [1], the remaining activity was 99.8% (inactive). Moreover, the fold change in test [2] (setting [9]) was 0.867 (inactive) and 0.873 (inactive); in test [2] (setting [10]), 2.32 and 1.58. Also, the cell count was 7640 and 7700 in test [2] (setting [11]); 8800 and 8820 in test [2] (setting [12]). For the same compound, the z-score was -0.504 (inactive) in test [3] (setting [13]), -0.347 in test [3] (setting [14]) and -0.625 (inactive) in test [4].
As to `Nc1nnc(Sc2ncc([N+](=O)[O-])s2)s1`, the remaining activity in test [1] was 119% (inactive). The figures for the fold change in test [2] (setting [9]) and in test [2] (setting [10]) were 0.911 (inactive) and 4.18, respectively. Moreover, the cell count in test [2] (setting [11]) was found to be 3000; in test [2] (setting [12]), 3290. Also, in test [4], the z-score is -1.04 (inactive).
As to `N=C(N)SCCc1ccc(OCc2ccc([N+](=O)[O-])cc2)cc1`, the remaining activity in test [1] is 106% (inactive). The fold change in test [2] (setting [9]) is 0.959 (inactive); in test [2] (setting [10]), 0.93. For the same compound, the cell count in test [2] (setting [11]) is 5550; in test [2] (setting [12]), 5790. In test [5], the compound was classed as inactive. In addition, the z-score in test [4] is -0.76 (inactive).
As for `CCCCCCCCCCCCCCCCn1cc[n+](Cc2ccccc2)c1C`, the parasite load remaining in test [6] is 41.6% (inactive). Moreover, the viability in test [6] was determined as 156%. Also, in test [1], the remaining activity is 93.9% (inactive). The fold change in test [2] (setting [9]) is 0.951 (inactive) and 0.701 (inactive); in test [2] (setting [10]), 0.478 and 0.77. Further, the cell count in test [2] (setting [11]) was 1020 and 275; in test [2] (setting [12]), 1080 and 392. The z-score in test [3] (setting [13]) is 0.978 (inactive); in test [3] (setting [14]), -3.72; in test [4], -0.7 (inactive).
For the compound `Cc1cc(F)c(Nc2ncnc3cc(OCc4ccccc4)ccc23)cc1O`, the remaining activity in test [1] was 105% (inactive). In addition, the fold change in test [2] (setting [9]) was 0.94 (inactive) and 0.947 (inactive); in test [2] (setting [10]), 0.62 and 2.22. The cell count in test [2] (setting [11]) is 7080 and 7020; in test [2] (setting [12]), 7530 and 7420. Also, the z-score in test [3] (setting [13]) is 0.202 (inactive); in test [3] (setting [14]), 0.0931; in test [4] it was 1.85 (inactive).
For `NC(C(=O)O)c1ccc(C(=O)O)c(C(=O)O)c1` (centres undefined), in test [1], the remaining activity is 109% (inactive). The figures for the fold change in test [2] (setting [9]) and in test [2] (setting [10]) were 0.922 (inactive) and 0.667, respectively. Besides, the results for the cell count in test [2] (setting [11]) and in test [2] (setting [12]) were 8080 and 8760, respectively. Also, the z-score in test [4] is 0.13 (inactive).
For the compound `CN(C)CCCCSC(=N)N`, the period change in test [7] was 0.15 h (inactive). In test [1], the remaining activity is 110% (inactive). The fold change in test [2] (setting [9]) is 0.981 (inactive); in test [2] (setting [10]), 0.637. The cell count turned out to be 8600 in test [2] (setting [11]), 8770 in test [2] (setting [12]) and 6740 in test [8]. The same compound had an SSMD in test [8] of 1.03. In test [8], the plate-normalised HSF1 focus index was 1.06 (inactive). Besides, in test [4], the z-score is 0.38 (inactive).
`COc1cc2ncnc(Nc3ccc(Cl)cc3F)c2cc1OC`: in test [1], the remaining activity was 98.6% (inactive). In addition, the fold change in test [2] (setting [9]) was 0.989 (inactive) and 1 (inactive); in test [2] (setting [10]) it was 0.8 and 1.6. In addition, the cell count in test [2] (setting [11]) was 5840 and 6100; in test [2] (setting [12]), 5900 and 6080. Besides, the results for the z-score in test [3] (setting [13]), in test [3] (setting [14]) and in test [4] were -0.209 (inactive), -0.0991 and 0.365 (inactive), respectively.
For `OC[C@H]1O[C@@H](n2cnc3c(NC4CCCC4)nc(Cl)nc32)[C@H](O)[C@@H]1O`, the remaining activity in test [1] is 122% (inactive). The fold change in test [2] (setting [9]) is 0.891 (inactive); in test [2] (setting [10]), 0.662. Moreover, the results for the cell count in test [2] (setting [11]) and in test [2] (setting [12]) were 8890 and 9980, respectively. Also, in test [4], the z-score is 0.55 (inactive).
For `COc1ccc(C(=O)Nc2sc3c(c2C(N)=O)CCCC3)cc1OC`, the parasite load remaining in test [6] was 36.2% (inactive). Also, the viability in test [6] came out at 126%. Also, in test [1], the remaining activity was 100% (inactive). Moreover, the fold change in test [2] (setting [9]) was 0.968 (inactive) and 0.928 (inactive); in test [2] (setting [10]) it was 0.55 and 1.37. The cell count in test [2] (setting [11]) is 7430 and 8340; in test [2] (setting [12]) it was 7670 and 8990. The z-score was -0.293 (inactive) in test [3] (setting [13]), 0.823 in test [3] (setting [14]) and 1.42 (inactive) in test [4].

The values above are taken from PubChem BioAssay.
